Here are results for 26 compounds from PubChem BioAssay (NCATS).

Inconclusive results are not listed. Activity calls are given as the source filed them. Calls follow the shape of the dose curve; as a rule, active = well fitted curve in the direction sought with a large enough effect; inconclusive = small, poorly fitted or top-dose-only effect, or another doubt; inactive = no such curve, though single readings can be large; an effect the other way counts as inactive or inconclusive. *1 amine or outer side, *2 acyl side, *3 side chain or, on linkers, in order; H or OH if unused. Where a SMILES comes first, the peptide text is derived from it. Bridges are numbered along the chain shown (N, C = ends). Roman numbers before positions name the chains, in order. [ ]: non-standard residue; d: D form. ξ: configuration not given here. Actinocin(9to1) = Cc1c2oc3c(C)ccc(C(=O)[*:1])c3nc-2c(C(=O)[*:2])c(N)c1=O; ξNMeV = CNC(C(=O)O)C(C)C; ξV = CC(C)C(N)C(=O)O; Sar = CNCC(=O)O

The subject of assay [1] is Zika virus NS2B-NS3 protease (unlinked complex). The assay can be described thus: Primary screen GU Rhodamine qHTS for Zika virus inhibitors: Unlinked NS2B-NS3 protease assay (AID 1347159). Also: nearly all actives have a fitted effect of over 60% in size. Also: potency is read from the fitted curve at half-maximal effect. The gist of the method:
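Percent inhibition came from the 15-min rise in Rhodamine110 fluorescence (1.5 microM substrate, ~15% conversion), normalized to no-inhibitor and no-enzyme wells and Hill-fitted. Unlinked protease, 25 nM, pH 8.0 Tris buffer; compounds up to 114 microM, 15-min preincubation.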
On the technique in general: Quantitative high-throughput screening tests each substance at several concentrations.

Assay [2] relates to Zika virus NS2B-NS3 protease (linked construct). The assay is described as follows: Primary screen NINDS Rhodamine qHTS for Zika virus inhibitors (AID 1347160). Also: nearly all actives have a fitted effect of over 55% in size. Also: potency is read from the fitted curve at half-maximal effect. Put shortly:
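Rhodamine110-peptide cleavage (1.5 µM substrate) by 25 nM linked NS2B-NS3 enzyme at pH 8.0 (Tris, Tween 20), after 15 min RT preincubation with compounds; 15-min fluorescence change normalized to controls and Hill-fitted.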

The nature of assay [3]: Confirmatory screen NINDS Rhodamine qHTS for Zika virus inhibitors (AID 1347161). Also: potency is read from the fitted curve at half-maximal effect; nearly all actives have a fitted effect of over 60% in size. The following applies: purified enzyme assay, Rhodamine110 substrate fluorescence, 15 min. The gist of the method: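 Percent inhibition, normalized to uninhibited and enzyme-free controls, is fitted to a 4-parameter Hill equation. Fluorescence change comes from a 15-min cleavage of 1.5 microM bis-peptide Rhodamine110 substrate by 25 nM linked NS2B-NS3 at room temperature.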

Assay [4] is described as follows: HepG2 cells viability qHTS for Zika virus inhibitors (AID 1347168). The gist of the method:
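qHTS titration; 24-48 h compound exposure, 37 degrees C/5% CO2; DMEM, 4% FBS; CellTiter Glo ATP luminescence.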

On to `C[C@@H]1C[C@H](O)/C=C/[C@H](O)[C@@H](O)CC(=O)O1`, for which the Potency result in assay [1] and in assay [2] was “inactive” in each case.
As to `C=C1C2(CCC(=O)OC2(C)C)CC(OC(=O)/C(C)=C/C)C2(C)C13OC14C(=O)OC(C)(C(=O)C12C(=O)OC4C)C3OC(C)=O` (stereo not given), the Potency entry in assay [1] and in assay [2] was “inactive” in each case.
Regarding `C/C(=C/CO)CC[C@@H]1[C@@]2(C)CCC[C@](C)(C(=O)O)C2CC[C@@]1(C)O` (stereo not given in full), the Potency result in assay [1] and in assay [2] was “inactive” throughout.
With `O=C(OCC12OC1C=CC(OC(=O)c1ccccc1)C2O)c1ccccc1` (stereo not given), the Potency entry in assay [1] and in assay [2] was “inactive” throughout.
For `Cc1c(-c2ccnn2C)cc(C(=O)NCc2ccc(S(C)(=O)=O)cn2)c(=O)n1-c1cccc(C(F)(F)F)c1`, the Potency entry in assay [1] and in assay [2] was “inactive” in each case.
With `CC(=O)OC[C@]12[C@H](OC(C)=O)C(=O)[C@@H]3[C@@H](OC(C)=O)[C@@]14O[C@@]3(C)COC(=O)c1cccnc1[C@@H](C)[C@H](C)C(=O)O[C@@H]([C@H](OC(C)=O)[C@@H]2OC(C)=O)[C@]4(C)O`, the Potency result in assay [1] and in assay [2] was “inactive” each time.
As for `Cn1c(=O)c2nc(/C=C/c3cccc(Cl)c3)n(C)c2n(C)c1=O`, the Potency entry in assay [1] and in assay [2] was “inactive” throughout.
For the compound `NCc1c[nH]c(=S)n1C1CCc2c(F)cc(F)cc2C1` (stereo not given), the Potency entry in assay [1] and in assay [2] was “inactive” in each case.
As to `COc1cc(/C=C/C(=O)OC[C@H]2O[C@H](O[C@]3(CO)O[C@H](CO)[C@@H](O)[C@@H]3O)[C@H](O)[C@@H](O)[C@@H]2O)cc(OC)c1O`, the Potency entry in assay [1] and in assay [2] was “inactive” in each case.
On to `CC(/C=C/C1(O)C(C)CC(O)CC1(C)C)OC1OC(CO)C(O)C(O)C1O` (stereo not given), for which the Potency entry in assay [1] and in assay [2] was “inactive” in each case.
`C=C[C@H]1[C@H](O[C@@H]2O[C@H](CO[C@@H]3OC[C@](O)(CO)[C@H]3O)[C@@H](O)[C@H](O)[C@H]2O)OC=C2C(=O)OCC[C@H]21`: the Potency entry in assay [1] and in assay [2] was “inactive” each time.
With `CO[C@@H](Cc1ccc(OCCc2nc(-c3ccccc3)oc2C)c2ccsc12)C(=O)O`, the Potency in assay [1] is 17.8 µM (active); in assay [2], 12.6 µM (active).
Regarding `COc1c(C)c(C(=O)c2ccc(N)c(C(=O)O)c2)n2ccccc12`, the Potency result in assay [1] and in assay [2] was “inactive” throughout.
On to `C=CC1(C)CC2=CCC3C(C)(C(=O)O)CCCC3(C)C2CC1OC(C)=O` (stereo not given), for which the Potency result in assay [1] and in assay [2] was “inactive” each time.
`CC(C#N)C(C)O[C@@H]1O[C@H](CO)[C@@H](O)[C@H](O)[C@H]1O` (stereo not given in full): the Potency result in assay [1] and in assay [2] was “inactive” in each case.
As for `CC(=O)N[C@H](Cc1ccc(O)cc1)C(=O)N[C@H](CCCN=C(N)N)C(=O)N[C@H](Cc1ccccc1)C(N)=O` (Ac-[dY]-[dR]-[dF]-NH2), the Potency entry in assay [1] and in assay [2] was “inactive” in each case.
For `CCC(C)(O)C(O)C(=O)OCc1ccc(O[C@@H]2O[C@H](CO)[C@@H](O)[C@H](O)[C@H]2O)cc1` (stereo not given in full), the Potency result in assay [1] and in assay [2] was “inactive” each time.
Consider `COC1=Cc2c(nc3n(c2=O)C(C)C(=O)NC3(O)C(C)C)OC=C1` (stereo not given), for which the Potency result in assay [1] and in assay [2] was “inactive” throughout.
`C=C(C)C(=O)O[C@H]1C[C@@](C)(OC(C)=O)[C@@]2(O)CC[C@@](C)(O)[C@H](OC(C)=O)[C@@]23OC(=O)C(COC)=C13`: the Potency entry in assay [1] and in assay [2] was “inactive” each time.
Regarding `NCCOCCOCCNC(=O)Cc1ccc(Nc2nc(NCc3ccc(F)cc3)nc(NCC3CCCCC3)n2)cc1`, the Potency entry in assay [1] and in assay [2] was “inactive” in each case.
For `CCC(=O)N[C@@H]1Cc2ccccc2[C@H](c2ccccc2)C1`, the Potency result in assay [1] and in assay [2] was “inactive” in each case.
`CC1(C)CCCC2(C)C3=C(C(=O)OC3O)C(O)CC12` (stereo not given): the Potency result in assay [1] and in assay [2] was “inactive” in each case.
As to `CC(C)(C)NCC(O)COc1cccc2c1CCCC2=O` (stereo not given), the Potency entry in assay [1] and in assay [2] was “inactive” in each case.
Consider `CC(=O)N(O)CCCCCN1C(=O)CCC1=O`, for which the Potency entry in assay [1] and in assay [2] was “inactive” throughout.
Take `CC1(C)CC2C3=CCC4C5(C)CCC(OC6OC(CO)C(O)C(OC7OC(CO)C(O)C(OC8OC(CO)C(O)C(OC9OC(COC%10OC(CO)C(O)C(O)C%10O)C(O)C(O)C9O)C8O)C7O)C6O)C(C)(C)C5CCC4(C)C3(C)CCC2(C(=O)O)CC1O` (stereo not given): the Potency in assay [3] was 7.42 µM (active).
On to `Cc1c2oc3c(C)ccc(C(=O)N[C@@H]4C(=O)NC(C(C)C)C(=O)N5CCC[C@H]5C(=O)N(C)CC(=O)N(C)C(C(C)C)C(=O)O[C@@H]4C)c3nc-2c(C(=O)N[C@@H]2C(=O)NC(C(C)C)C(=O)N3CCC[C@H]3C(=O)N(C)CC(=O)N(C)C(C(C)C)C(=O)O[C@@H]2C)c(N)c1=O` (stereo not given in full) (I: T[ξV]P[Sar][ξNMeV] / II: T[ξV]P[Sar][ξNMeV]; ester I:1-I:C, II:1-II:C; linker I:N-II:N via Actinocin(9to1)), for which the outcome in assay [4] was inactive.
